The text below walks through data of PubChem BioAssay (NCATS).

One assay deals with Es-2. The experiment in a line: Primary qHTS to identify gynecologic anti-cancer compounds using libraries of approved drugs and bioactive compounds (AID 1345084). Also: nearly all actives have a fitted effect of over 55% in size. To be noted: Gynecologic cancer cell panel viability, ATPlite luminescence, 48 h; series mostly up to 57.5 µM. Summed up: (§1)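 Cell viability after 48 h drug treatment, ATPlite luminescence readout; five doses.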
Another assay relates to HeLa. The assay is described as above. To be noted: Gynecologic cancer cell panel viability, ATPlite luminescence, 48 h; series mostly up to 57.5 µM. The method in brief: as §1
The test system of a further assay is Hek293T. Described as above. To be noted: Gynecologic cancer cell panel viability, ATPlite luminescence, 48 h, control line for the selectivity index; series mostly up to 57.5 µM. The method in brief: as §1
Another assay has as its system PA-1. The description is as above. To be noted: Gynecologic cancer cell panel viability, ATPlite luminescence, 48 h; series mostly up to 57.5 µM. Summed up:
as §1

The next assay has as its system Tov112D. Described as above. To be noted: Gynecologic cancer cell panel viability, ATPlite luminescence, 48 h; series mostly up to 57.5 µM. The method in brief:
as §1

A short description of assay [1]: qHTS assay to identify inhibitors of the type 1 interferon - major histocompatibility complex class I in skeletal muscle: Counter screen cell viability and HiBit confirmation (AID 1347412). Also: nearly all actives have a fitted effect of over 60% in size. To be noted: iHSKM muscle cells + IFN-b, HiBiT or CellTiter-Glo, 24 h. The method in brief: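 HLA-B*08:01–HiBiT knock-in immortalized human myoblasts (C25cl48) stimulated with 4.0 ng/ml human IFN-beta and dosed with compound in a 12-point 1:3 titration (top final 46 uM). After 24 hrs at 37 C, HiBiT lytic luminescence or CellTiter Glo ATP read out.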

A further assay relates to CASKI. The assay is described as follows: Primary qHTS to identify gynecologic anti-cancer compounds using libraries of approved drugs and bioactive compounds (AID 1345084). Also: nearly all actives have a fitted effect of over 55% in size. To be noted: Gynecologic cancer cell panel viability, ATPlite luminescence, 48 h; series mostly up to 57.5 µM. Summed up:
as §1

For another assay, the system named is JEG-3. Described as above. To be noted: Gynecologic cancer cell panel viability, ATPlite luminescence, 48 h; series mostly up to 57.5 µM. The method in brief: as §1
The next assay deals with OV90. The assay is described as above. To be noted: Gynecologic cancer cell panel viability, ATPlite luminescence, 48 h; series mostly up to 57.5 µM. Summed up:
as §1

In another assay the test system is SKOV3. Described as above. To be noted: Gynecologic cancer cell panel viability, ATPlite luminescence, 48 h; series mostly up to 57.5 µM. The method in brief:
as §1

The next assay concerns Tov-21-G. The description is as above. To be noted: Gynecologic cancer cell panel viability, ATPlite luminescence, 48 h; series mostly up to 57.5 µM. Summed up:
as §1

The nature of assay [2]: Drug repurposing screens with cells derived from glioblastoma tumor samples (AID 1345199). Also: nearly all actives have a fitted effect of over 40% in size. To be noted: GBM patient neurospheres viability, ATP luminescence, 48 h. The method in brief:
(§2)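 Four patient lines of CD133+ GBM neurospheres were screened at several concentrations; hits were retested in those lines plus three slower-growing GBM lines, using 48-hour treatment and ATP-based viability.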

For the next assay, the system named is astro. The assay is described as above. To be noted: viability, ATP luminescence, 48 h; series mostly up to 45.9 µM. Summed up:
as §2

[3] abbreviates: at 20 µM (top of the series), tumour line C.
[4] abbreviates: at 45.9 µM (top of the series), tumour line B.
Setting [5] is: at 45.9 µM (top of the series), tumour line D.
The mark [6] stands for this setting: at 46 µM (top of the series), tumour line A.
The mark [7] stands for this setting: at 46.1 µM (top of the series), tumour line C.

Inconclusive results are not listed. Unmarked numbers belong to inactive results. Active and inactive are the calls of the source. Calls follow the shape of the dose curve; as a rule, active = well fitted curve in the direction sought with a large enough effect; inconclusive = small, poorly fitted or top-dose-only effect, or another doubt; inactive = no such curve, though single readings can be large; an effect the other way counts as inactive or inconclusive.
% is scaled to controls: 0 for no effect and ±100 for the full control effect; potency is read from the fitted curve at half-maximal effect.

`CNC(=O)c1ccc(Nc2ncc(C(F)(F)F)c(NCc3nccnc3N(C)S(C)(=O)=O)n2)cc1`: the Potency in the assay on Es-2 was 17.8 µM (active); in the assay with HeLa, 10 µM (active); in the assay with Hek293T, 8.91 µM (active); in the assay on PA-1, 4.47 µM (active); in the assay on Tov112D it was 22.4 µM (active); in [1] (HiBiT), 3.52 µM (active). In addition, the activity change, negative = inhibition in [1] (Viability, at 45.9 µM (top of the series)) was -7.39%.

Consider `COc1ccc([C@@H]2N[C@H](C(=O)O)Cc3c2[nH]c2ccccc32)cc1CN1CCN(c2ccccc2F)CC1`, for which the Potency entry with CASKI, with Es-2, in the assay with HeLa, with Hek293T, in the assay with JEG-3 and in the assay on OV90 was “inactive” each time. Moreover, the Potency entry with PA-1, in the assay with SKOV3, in the assay on Tov-21-G and with Tov112D was “inactive” in each case.

As to `CCc1nc(C(N)=O)c(Nc2ccc(N3CCC(N4CCN(C)CC4)CC3)c(OC)c2)nc1NC1CCOCC1`, the Potency with CASKI was 7.08 µM (active); in the assay with HeLa it was 3.55 µM (active); in the assay on PA-1, 2.24 µM (active); in the assay with SKOV3, 1.12 µM (active). The Potency result with Es-2, in the assay with JEG-3 and with OV90 was “inactive” in each case.

Turning to `CCC(CCO[C@@H]1O[C@H](CO[C@H]2OC[C@](O)(CO)[C@H]2O)[C@@H](O)[C@H](O)[C@H]1O)C(C)(C)O` (stereo partly specified), the Potency result with CASKI, in the assay on Es-2, with HeLa, in the assay with Hek293T, in the assay on JEG-3 and in the assay on OV90 was “inactive” throughout. Besides, the Potency entry with PA-1, with SKOV3, in the assay on Tov-21-G and with Tov112D was “inactive” throughout.

As to `CN(NC(=O)CC(=O)NN(C)C(=S)c1ccccc1)C(=S)c1ccccc1`, the Potency result in the assay on CASKI, with Es-2, in the assay on HeLa, with Hek293T, in the assay with JEG-3 and in the assay with Tov112D was “inactive” each time. Further, in the assay on Tov-21-G, the Potency is 1.12 µM (active).

As to `CON(C)C(=O)N1N=C(c2cc(F)ccc2F)S[C@@]1(CCCN)c1ccccc1`, the Potency result in the assay with OV90 and in the assay on SKOV3 was “inactive” in each case.

On to `CC(C)N=c1cc2n(-c3ccc(Cl)cc3)c3ccccc3nc-2cc1Nc1ccc(Cl)cc1`, for which the activity, negative = cell killing in assay [2] (setting [3]) is -8.51%. The Potency in assay [2] (tumour line A) was 5.01 µM (active).

Take `C[C@@H]1[C@H](O)[C@@H](C)/C=C/C=C\C=C\C=C\C=C\C=C\C=C\[C@H](O[C@@H]2O[C@H](C)[C@@H](O)[C@H](N)[C@@H]2O)C[C@@H]2O[C@](O)(C[C@@H](O)C[C@@H](O)[C@H](O)CC[C@@H](O)C[C@@H](O)CC(=O)O[C@H]1C)C[C@H](O)[C@H]2C(=O)O` (stereo in doubt): the activity, negative = cell killing in assay [2] (setting [4]) is -6.2%; in assay [2] (setting [5]) it was -9.92%; in assay [2] (setting [6]) it was -13.6%; in [2] (setting [7]), -5.87%. In addition, the Potency result in the assay on astro is “inactive”.

For the compound `C=CCc1ccc(O[C@@H]2O[C@H](CO)[C@@H](O)[C@H](O)[C@H]2O)c(OC)c1`, the Potency result in the assay with CASKI, with Es-2, in the assay with HeLa, with Hek293T, in the assay on JEG-3 and in the assay with OV90 was “inactive” throughout. The Potency result in the assay with PA-1, with Tov-21-G and in the assay on Tov112D was “inactive” each time.

For the compound `C=CC1(C)CC2=CCC3C(C)(C(=O)O)CCCC3(C)C2CC1OC(C)=O` (stereo unspecified), the Potency result with CASKI, with Es-2, with HeLa, in the assay on Hek293T, in the assay on JEG-3 and with OV90 was “inactive” each time. In addition, the Potency result in the assay on PA-1, with SKOV3, with Tov-21-G and in the assay on Tov112D was “inactive” each time.

Take `CC(=O)Oc1cc(C)c(OC(C)=O)c2ccccc12`: the activity, negative = cell killing in assay [2] (setting [4]) was -16.5%; in [2] (setting [7]), 0.711%.

For the compound `CC(C)NCC1CCc2cc(CO)c([N+](=O)[O-])cc2N1` (stereo unspecified), the activity, negative = cell killing in assay [2] (setting [3]) was -4.59%; in [2] (at 21.2 µM (top of the series), tumour line B), -15%; in [2] (at 21.2 µM (top of the series), tumour line D), -4.44%.

Turning to `CN(C)CCCN1c2ccccc2C(C)(C)c2ccccc21`, the activity, negative = cell killing in [2] (setting [7]) is 1.86%. The Potency in assay [2] (tumour line A) was 14.1 µM (active).

Consider `C=CC1=C(C)C2=CC3=NC(=C(CC(=O)[O-])C4=NC(=C(C)C4=C([O-])[O-])C=c4[n-]c(c(C)c4CC)=CC1=N2)C(CCC(=O)[O-])C3C.[Cu+2].[Na+].[Na+].[Na+]` (stereo unspecified), for which the activity, negative = cell killing in assay [2] (setting [6]) was -28%; in assay [2] (setting [7]), 10.7%.

Turning to `CC1=C(/C=C/C(C)=C/C=C/C(C)=C/CO)C(C)(C)CCC1`, the activity, negative = cell killing in assay [2] (setting [4]) is -16.9%; in assay [2] (setting [5]) it was -16.1%. The Potency in assay [2] (tumour line A) is 31.6 µM (active).

Regarding `NCc1ccc(OCCCc2sc(-c3ccc4c(c3)/C(=N/Nc3nc5ccccc5s3)CCC4)nc2C(=O)O)cc1`, the Potency entry in the assay with Es-2, in the assay on Hek293T, in the assay with JEG-3, with PA-1, with Tov-21-G and with Tov112D was “inactive” each time.

In the case of `Cc1cc(C)c(S(=O)(=O)N(Cc2ccc(-c3cccc(S(C)(=O)=O)c3)cc2)Cc2ccc(C(F)(F)F)o2)c(C)c1`, the Potency result with CASKI, in the assay on Es-2, in the assay with HeLa, in the assay on Hek293T, with JEG-3 and in the assay on OV90 was “inactive” in each case. Also, the Potency result with PA-1, with Tov-21-G and in the assay on Tov112D was “inactive” throughout.

Turning to `Cc1nc2c(-c3cnc(N)nc3)nc(N3CCOCC3)nc2n1C(C)C`, the Potency in the assay on CASKI is 1.26 µM (active); in the assay with HeLa it was 1.58 µM (active); in the assay on Hek293T, 0.708 µM (active); in the assay with OV90, 1.12 µM (active); with PA-1, 2 µM (active); with SKOV3, 0.562 µM (active). For the same compound, the Potency with Tov-21-G was 0.631 µM (active).

For the compound `CCc1ccc2c(c1)N(CC(C)CN(C)C)c1ccccc1S2` (stereo unspecified), the activity, negative = cell killing in assay [2] (setting [7]) is 11.1%. Besides, the figures for the Potency in assay [2] (tumour line A) and in assay [2] (tumour line B) were 4.47 µM (active) and 25.1 µM (active), respectively.

With `CC(=O)N[C@@H](CC(=O)N[C@@H](CCC(=O)O)C(=O)O)C(=O)O`, the figures for the activity, negative = cell killing in [2] (setting [4]), in [2] (setting [5]) and in [2] (setting [7]) were -3.93%, 0.816% and 6.84%, respectively. The Potency in assay [2] (tumour line A) is 22.4 µM (active). Moreover, the Potency entry in the assay on astro was “inactive”.
